# High-throughput results as filed in PubChem.
# NR3A LBD binder: binders of NR3A ligand-binding domain, primary screen, biophysical, differential scanning fluorimetry, uHTS | Glutamate receptor ionotropic, NMDA 3A (GRIN3A) ligand-binding domain | NR3A LBD differential scanning fluorimetry, Tm shift; 0% = protein alone, 100% = glycine-bound protein | Tm shift relative to glycine control, % at 25 µM | 340,000 compounds, 2.5% hits;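 active = melting temperature shift of at least 10% of the positive control shift, at one fixed dose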
# aDG glyco act: activators of alpha-DG glycosylation, primary screen, uHTS, Pro5-aDG cells, AlphaScreen. alpha-DG glycosylation AlphaScreen (IIH6); 0% Pro5, 100% B10-LARGE cell signal. activation, % at 10 µM. 360,000 compounds, 0.22% hits. AID 624168, 2012;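 active = activation of at least 8% versus controls, or a plate z-score of at least 8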;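 also: Pro5 are CHO cells carrying HIG-tagged alpha-DG that lacks glycosylation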
# ADAM17 inh: ADAM17 inhibitors, primary screen, biochemical, QFRET; Disintegrin and metalloproteinase domain-containing protein 17 (Homo sapiens), P78536; recombinant ADAM17, EDANS/DABCYL FRET peptide cleavage; inhibition, % at 6.95 µM; 370,000 compounds, 0.83% hits; AID 720648, 2013;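 active = inhibition above the mean of compounds lying between control limits plus 3 SD, set per campaign, cut at about 8.5% in these data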;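 also: 0% = DMSO-only wells as the low control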
# FAS-TE inh: FAS thioesterase domain inhibitors, primary screen, biochemical, fluorescence intensity, uHTS; AID 602261, 2012; 360,000 compounds, 0.67% hits; Fatty acid synthase (Homo sapiens), P49327; inhibition, % at 15 µM; recombinant FAS-TE, OMFH fluorogenic substrate, fluorescence endpoint;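 active = compounds whose normalised, plate-corrected inhibition of enzyme fluorescence in the single-dose primary screen is 50% or more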;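 also: 0% = DMSO with enzyme and 100% = substrate without enzyme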
# ADAM10 inh: human ADAM10 inhibitors, primary screen, biochemical, QFRET, HTS; Disintegrin and metalloproteinase domain-containing protein 10 (Homo sapiens), O14672; recombinant ADAM10, EDANS/DABCYL FRET peptide cleavage, 3 h; inhibition, % at 7 µM; 370,000 compounds, 0.62% hits;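 active = inhibition above a per-campaign cutoff equal to the mean of compounds falling between control-based bounds plus 3 SD, cut at about 20% in these data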;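 also: 0% = DMSO wells while the 100% control is not disclosed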
# Target sequence (O14672 214-748 limits assumed): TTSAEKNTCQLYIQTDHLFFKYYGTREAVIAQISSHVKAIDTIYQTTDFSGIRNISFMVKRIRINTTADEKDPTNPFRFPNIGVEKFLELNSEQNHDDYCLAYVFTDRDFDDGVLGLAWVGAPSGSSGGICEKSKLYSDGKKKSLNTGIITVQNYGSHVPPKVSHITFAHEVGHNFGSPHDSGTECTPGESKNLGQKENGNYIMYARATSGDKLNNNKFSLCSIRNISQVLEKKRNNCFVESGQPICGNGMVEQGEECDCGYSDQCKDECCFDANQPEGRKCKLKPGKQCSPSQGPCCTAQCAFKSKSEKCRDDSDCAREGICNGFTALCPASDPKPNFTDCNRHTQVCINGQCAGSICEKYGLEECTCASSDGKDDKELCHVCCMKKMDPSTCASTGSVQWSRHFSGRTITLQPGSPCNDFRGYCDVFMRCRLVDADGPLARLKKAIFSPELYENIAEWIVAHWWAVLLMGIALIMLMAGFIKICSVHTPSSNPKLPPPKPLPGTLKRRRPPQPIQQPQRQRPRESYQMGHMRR
# ADAM10 ctr: ADAM10 inhibitors, counter-screen for ADAM17 exosite inhibitor project, biochemical, FRET, human ADAM10. shares compounds with ADAM17 inh. recombinant ADAM10, EDANS/DABCYL FRET peptide cleavage, 3 h. inhibition, % at 6.95 µM. 2,900 compounds, 47% hits. AID 743256, 2014;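 active = mean inhibition over the triplicate runs exceeds the activity threshold set in the earlier primary screen, cut at about 20% in these data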;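 also: 0% = DMSO wells and 100% = marimastat wells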
# ADAM17 confirm: ADAM17 inhibitors, hit retest, confirmation, biochemical, QFRET peptide cleavage. AID 743257, 2014. shares compounds with ADAM17 inh. inhibition, % at 6.95 µM. 2,900 compounds, 65% hits. recombinant ADAM17, EDANS/DABCYL QFRET peptide cleavage;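 active = mean inhibition across replicates above the hit cutoff set in the primary screen, cut at about 8.5% in these data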;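 also: 0% = DMSO wells and 100% = marimastat wells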
# Numbers without * were called inactive; x = not tested or not shown. Most compounds without a hit are left out; they make up all but 4% or so of the library.
SMILES,NR3A LBD binder,aDG glyco act,ADAM17 inh,FAS-TE inh,ADAM10 inh,ADAM10 ctr,ADAM17 confirm
CC(=O)Nc1ccc(S(=O)(=O)N2CCC(C(=O)NCCC(=O)NCc3ccccc3)CC2)cc1,0,0,-4,-5,-9,x,x
CC(=O)c1cccc(NC(=O)C2=CC(c3cccs3)=NS(=O)(=O)N2C)c1,-3,0,0,4,-2,x,x
CC(C)(C)c1ccc(-c2nnc(SCC(=O)NCC3CCCO3)n2N)cc1 (stereo not given),1,0,2,3,-12,x,x
CCOc1ncccc1C(=O)N1CCCSC1=Nc1ccccc1OC,0,1,-7,-2,-10,x,x
Cn1cnnc1SCC(=O)c1cccc([N+](=O)[O-])c1,1,0,8.7*,-1,10,2,3
CN(C)c1ccc(/C=N/NC(N)=S)cc1[N+](=O)[O-],-2,0,10*,3,2,28*,15*
Cc1ccc(S(=O)(=O)Nc2cccc3c2O[C@H](CN(C)Cc2ccc(-c4ccccc4)cc2)[C@@H](C)CN([C@H](C)CO)C3=O)cc1,-3,1,13*,47,24*,44*,24*
CCC(C)c1ccccc1N1CC(C(=O)N2CCN(S(=O)(=O)c3ccccc3Br)CC2)CC1=O (stereo not given),0,0,0,-3,-4,x,x
C=CC[C@H](CC(=O)NCCO)C(=O)N[C@@H](COC(=O)[C@H](CC=C)CC(=O)OC(C)(C)C)Cc1c[nH]c2ccccc12,4,0,-2,-3,2,x,x
C=CC[C@@H](CC(=O)N[C@@H](CO)Cc1ccccc1)C(=O)N[C@H](COC(=O)[C@H](CC=C)CC(=O)OC(C)(C)C)Cc1c[nH]c2ccccc12,-6,1,9.9*,15,18,44*,23*
Cc1ccc(C)c(S(=O)(=O)NCCCN2CCOCC2)c1,0,0,1,-7,1,x,x
CN(C)S(=O)(=O)c1cccc(NC(=O)CN2C(=O)NC(Cc3c[nH]c4ccccc34)C2=O)c1 (stereo not given),0,0,-3,-3,-10,x,x
C[C@@H]1CN([C@H](C)CO)C(=O)c2c(c3ccccc3n2C)-c2ccccc2CO[C@H]1CN(C)Cc1ccc(-c2ccccc2)cc1,x,0,8.9*,15,8,17,8
Cn1cccc1CN1CCC[C@]2(N[C@H](c3ccc(C(F)(F)F)cc3)[C@@H]3C(=O)N(Cc4ccccc4)C(=O)[C@@H]32)C1=O,x,0,2,14,7,x,x
CCCCC(=O)NC(c1cccc([N+](=O)[O-])c1)c1ccc2cccnc2c1O (stereo not given),-5,0,9.6*,12,18,25*,17*
COc1ccc(OCCCN(C)Cc2ccccc2)cc1,-1,0,-2,-6,2,x,x
Cc1ccccc1Nc1nc(N)nc(CSc2ccc(F)cc2)n1,5,0,-4,8,-8,x,x
CC(=O)N1c2ccc(S(=O)(=O)N3CCCC(C(=O)Nc4ccc(F)cc4)C3)cc2CC1C (stereo not given),-1,1,2,3,-2,x,x
N#CCc1ccc(NS(=O)(=O)c2ccc(C3CCCCC3)cc2)cc1,-4,3,10.0*,30,15,24*,10*
COc1ccc([N+](=O)[O-])cc1NC(=O)CSc1nc(C)cc(C)n1,2,0,5,18,5,x,x
COC(=O)[C@@]12C[C@@H](CC(=O)NCc3cccc4ccccc34)C(=O)N(Cc3ccc4c(c3)OCO4)C1=CCC(C)(C)C2,x,0,8.9*,x,18,20*,12*
CC(=O)NC(c1cccc([N+](=O)[O-])c1)c1ccc2cccnc2c1O (stereo not given),0,-1,2,21,9,x,x
CCOC(=O)[C@]12CCCC=C1N(Cc1cccc3ccccc13)C(=O)[C@H](CC(=O)NCCc1ccccc1OC)C2,x,0,9.7*,21,11,24*,17*
O=C(COc1cccc(OC(F)F)c1)Nc1ccc(SC(F)F)cc1,0,0,6,29,14,x,x
O=C(C(=O)N(Cc1ccccc1)Cc1ccccc1)c1c(-c2ccccc2)[nH]c2ccccc12,6,0,11*,27,22*,42*,22*
SMILES,NR3A LBD binder,aDG glyco act,ADAM17 inh,FAS-TE inh,ADAM10 inh,ADAM10 ctr,ADAM17 confirm
O=C(OCc1cnc(Cl)s1)c1cccc(Cl)c1Cl,4,0,9.0*,16,7,19,12*
O=c1c(Cc2ccc(Cl)cc2Cl)c(O)ccn1Cc1ccc(Cl)cc1,22*,0,11*,20,19,26*,16*
COc1cccc(CNC(=O)Cc2ccc(NC3=NC4CS(=O)(=O)CC4S3)cc2)c1 (stereo not given),-2,0,-1,-10,-3,x,x
Cn1c(=O)c2c(ncn2CC(=O)Nc2nc(-c3ccc(F)c(F)c3)cs2)n(C)c1=O,2,0,8.8*,3,2,-6,0
Cn1nc(C(F)(F)F)c(C(=O)Nc2ccc(F)cc2F)c1Sc1cccc(C(F)(F)F)c1,-9,1,9.8*,29,15,10,8
C=CCC[C@@H](Cc1ccc(F)cc1)C(=O)OC[C@@H](NC(=O)[C@@H](CC=C)CC(=O)N[C@H](CO)Cc1ccccc1)C(C)(C)C,-1,0,9.6*,10,18,35*,18*
Cc1ccc(SCc2nc(N)nc(Nc3ccccc3C)n2)cc1C,-5,0,9.2*,10,17,1,2
CCOC(=O)[C@]12CCCC=C1N(Cc1cccc3ccccc13)C(=O)[C@H](CC(=O)NCc1cccc3ccccc13)C2,x,0,11*,7,6,12,5
CCN1C(=O)[C@@H]2[C@@H](c3ccc(-c4ccc(OC)cc4)cc3)N3CCCC[C@@]3(C(=O)OC)[C@@H]2C1=O,-1,0,2,18,1,x,x
COc1ccc(/C=N/NC(=O)C(=O)/C=C2\NC3(CCCC3)Cc3ccccc32)cc1,1,0,11*,11,10,9,8
Cc1cccc(Nc2ncccc2C(=O)NCc2cccs2)c1C,-1,0,10*,21,16,27*,15*
